Reference: PubChem BioAssay AID2283162 (EPA ToxCast)
Records with an inconclusive call do not appear. Active and inactive are the calls of the source. How the source made its calls: active means hit-call score of the fitted dose curve at least 0.9, where 1 is the maximum; inconclusive means response in the unintended direction; inactive means score below 0.9.

These compounds were tested against human Insulin-like Growth Factor 1 Receptor (IGF1R), IGF1R (gene 3480) (UniProt P08069) (assay: NVS_ENZ_hIGF1R: NovaScreen (NVS) Enzymatic Assay for human Insulin-like Growth Factor 1 Receptor (IGF1R)).
Sequence of human Insulin-like Growth Factor 1 Receptor (IGF1R), IGF1R (gene 3480) (P08069 whole entry, looked up): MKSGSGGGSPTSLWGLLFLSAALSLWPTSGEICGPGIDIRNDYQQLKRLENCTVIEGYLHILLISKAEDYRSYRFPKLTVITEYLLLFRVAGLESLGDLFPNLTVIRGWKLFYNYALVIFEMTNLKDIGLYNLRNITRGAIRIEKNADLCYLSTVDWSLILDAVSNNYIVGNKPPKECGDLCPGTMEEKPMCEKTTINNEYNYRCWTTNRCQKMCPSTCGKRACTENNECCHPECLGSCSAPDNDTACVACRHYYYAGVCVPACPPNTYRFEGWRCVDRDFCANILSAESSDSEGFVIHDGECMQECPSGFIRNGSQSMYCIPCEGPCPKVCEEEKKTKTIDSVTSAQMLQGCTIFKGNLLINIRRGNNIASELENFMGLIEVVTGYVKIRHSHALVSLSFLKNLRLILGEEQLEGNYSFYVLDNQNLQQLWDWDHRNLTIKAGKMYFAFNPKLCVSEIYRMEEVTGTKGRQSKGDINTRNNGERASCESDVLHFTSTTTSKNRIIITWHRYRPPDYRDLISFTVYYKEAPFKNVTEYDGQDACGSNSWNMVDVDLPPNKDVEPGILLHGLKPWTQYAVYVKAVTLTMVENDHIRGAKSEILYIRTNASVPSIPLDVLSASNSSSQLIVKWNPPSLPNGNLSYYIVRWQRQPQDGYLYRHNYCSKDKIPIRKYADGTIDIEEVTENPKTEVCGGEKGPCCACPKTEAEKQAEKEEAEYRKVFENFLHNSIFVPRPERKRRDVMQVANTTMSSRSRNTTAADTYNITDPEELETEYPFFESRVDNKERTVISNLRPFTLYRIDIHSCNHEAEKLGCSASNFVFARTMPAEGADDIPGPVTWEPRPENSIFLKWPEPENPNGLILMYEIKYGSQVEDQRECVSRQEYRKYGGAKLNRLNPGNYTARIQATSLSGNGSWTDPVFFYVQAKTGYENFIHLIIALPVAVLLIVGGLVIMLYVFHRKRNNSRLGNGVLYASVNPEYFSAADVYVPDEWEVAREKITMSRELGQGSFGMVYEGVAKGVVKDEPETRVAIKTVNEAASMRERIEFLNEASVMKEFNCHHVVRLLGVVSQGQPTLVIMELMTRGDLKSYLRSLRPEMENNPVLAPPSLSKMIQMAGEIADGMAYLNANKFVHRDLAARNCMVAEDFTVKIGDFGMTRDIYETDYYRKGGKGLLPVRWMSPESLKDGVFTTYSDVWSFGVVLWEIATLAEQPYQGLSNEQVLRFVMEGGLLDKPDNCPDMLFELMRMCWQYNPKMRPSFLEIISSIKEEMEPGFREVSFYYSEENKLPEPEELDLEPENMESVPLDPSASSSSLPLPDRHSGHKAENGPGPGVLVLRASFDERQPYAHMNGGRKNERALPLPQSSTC
Method: NVS_ENZ_hIGF1R is a biochemical, single-readout assay that uses extracted gene-proteins in a cell-free assay. Measurements were taken 1 hour after chemical dosing in a 384-well plate.NVS_ENZ_hIGF1R is one of one assay component(s) measured or calculated from the NVS_ENZ_hIGF1R assay. It is designed to make measurements of enzyme activity, a form of enzyme reporter, as detected with fluorescence intensity signals by Fluorescence and electrophoretic mobility shift technology.Data from the assay component NVS_ENZ_hIGF1R was analyzed into 1 assay endpoint. This assay endpoint, NVS_ENZ_hIGF1R, was analyzed in the positive analysis fitting direction relative to DMSO as the negative control and baseline of activity. Using a type of enzyme reporter, loss-of-signal activity can be used to understand changes in the enzymatic activity as they relate to the gene IGF1R. Furthermore, this assay endpoint can be referred to as a primary readout, because this assay has produced multiple assay endpoints where this one serves a enzymatic activity function. To generalize the intended target to other relatable targets, this assay endpoint is annotated to the kinase intended target family, where the subfamily is receptor tyrosine kinase.
Binding assays used specific radioligands (tritiated, iodinated) with non-radioactive competitive displacement ligands in agonist or antagonist protocols (as indicated) and various reference compounds and inhibitors to titrate specific binding to receptors and transporters. Most enzyme assays (CYPs, kinases, phosphatases, proteases, HDACs) used recombinant protein and specific substrates (fluorescence mostly, some colorimetric and radioactive) and inhibitors, followed by a biochemical separation of substrate and product. All assays for the biochemical HTS were initially run in duplicate at a single concentration (10 uM for CYP450 assays and 25 uM for all others). Assay-chemical combinations meeting a pre-defined threshold (e.g., 30% inhibition and other criteria defined below) were then run in singleton concentration-response format with maximum concentration of 20 uM for CYPs and 50 uM for all others. Each assay was run with positive and negative controls, and concurrent controls on every plate. The follow-up (secondary) screen tested active chemical-pairs in concentration series, as well as a few additional assays not tested in the primary screen, some selected negative inactives, and several cases re-run in the concentration series for confirmatory purposes.
`O=C(O)CC(O)(CC(=O)O)C(=O)O` was tested, and the AC50 was 5.18 µM (active). In the case of `CCCCCCCC/C=C\CCCCCCCC(=O)OC[C@@H](O)[C@H]1OC[C@H](O)[C@H]1O`, the outcome is reported as “inactive”. In the case of `COc1cc(C(=O)NC2CCN(C)CC2)ccc1Nc1ncc2c(n1)N(C1CCCC1)CC(F)(F)C(=O)N2C`, the AC50 is reported as 23.2 µM (active). `CN(C)C(=O)NC1(c2ccccc2)CCN(CCC[C@]2(c3ccc(Cl)c(Cl)c3)CCCN(C(=O)c3ccccc3)C2)CC1` was tested, and the outcome was “inactive”. `CC(C)c1cccc(C(C)C)c1NC(=O)NS(=O)(=O)c1cc(C(C)(C)O)co1` was tested, and the outcome was “inactive”. `c1ccc(C(O[C@@H]2CCCN(CCc3ccc4c(c3)OCO4)C2)c2ccccc2)cc1` was tested, and the outcome was “inactive”. `CCCCc1ccc2c(n1)[C@@H](c1ccc(OC)cc1C[C@H](C)C(=O)O)[C@H](C(=O)O)[C@H]2c1ccc2c(c1)OCO2` was tested, and the outcome was “inactive”.
